Screening data as filed in PubChem.
Most compounds without a hit are left out; they make up all but 4.5% or so of the library.
ERK AVP block: qHTS Assay for Inhibitors of the ERK Signaling Pathway using a Homogeneous Screening Assay | AID 995, 2007 | Potency, µM (titrated, usually from 57.5 µM), without a hit: at the highest dose activity, negative = inhibition, most hits filed as inhibitors | 72,000 tested, 0.99% active | HEK293-V1b, vasopressin-stimulated pERK AlphaScreen; also: % is scaled to controls: 0 for no effect and ±100 for the full control effect; nearly all actives have a fitted effect of over 55% in size
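HEK293 cells stably expressing V1b receptor, preincubated 30 min at 37 °C with compound, then stimulated 5 min with 25 nM vasopressin. Phospho-ERK by AlphaScreen SureFire after 5 h RT; normalized to DMSO and vasopressin; AC50 by Hill fit.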
TSHR agonist: qHTS Assay for Agonists of the Thyroid Stimulating Hormone Receptor. AID 926, 2007. Potency, µM (top dose mostly 57.1 µM), for the others: at the top dose activation, most hits filed as activators. HEK293-CNG-TSHR cells (CNG channel as cAMP sensor), membrane potential dye, cAMP. 73,000 tested, 0.48% active; active = well fitted activation curve with a large enough effect in the main read-out, with a control signal flat, not every such curve was filed as active; inconclusive = small, poorly fitted or top-dose-only effect, or a change in a side signal; inactive = no such curve, though single readings can be large or run the other way; % of control where 0% means no effect;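 also: the control signal comes from parental cells without the receptor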
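HEK 293 cells stably expressing TSHR and a cAMP-gated CNG channel; parental CNG-only cells as counterscreen. Cells preloaded 60 min with membrane potential dye plus 100 uM RO 20-1724, then compound 30 min; fluorescence read at 590 nm.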
Casp1 inh: qHTS Assay for Allosteric/Competitive Inhibitors of Caspase-1; P29466; Caspase-1 enzyme, Ac-WEHD-AFC fluorogenic rate; Potency, µM (series often up to 57.5 µM), without a hit: at the top dose activity change, negative = inhibition, usual class: inhibitors; 75,000 tested, 0.03% active; AID 900, 2007;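 also: plate controls were vehicle for no effect and no substrate for full effect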
Target sequence (P29466 120-297 limits assumed): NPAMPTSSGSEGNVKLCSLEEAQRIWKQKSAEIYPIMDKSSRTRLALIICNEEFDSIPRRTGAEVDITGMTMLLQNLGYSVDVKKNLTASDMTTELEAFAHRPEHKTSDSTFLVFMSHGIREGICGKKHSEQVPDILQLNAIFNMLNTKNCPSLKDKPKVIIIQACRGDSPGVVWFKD
Target sequence (P29466 317-404 limits assumed): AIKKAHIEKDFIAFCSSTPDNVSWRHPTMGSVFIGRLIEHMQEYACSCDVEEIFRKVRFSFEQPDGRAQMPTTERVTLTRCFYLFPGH
Casp7 inh: qHTS Assay for Allosteric/Competitive Inhibitors of Caspase-7; P55210; recombinant caspase-7, Ac-DEVD-AFC fluorescence rate; Potency, µM (titrated, usually from 57.5 µM), without a hit: at the highest dose activity change, negative = inhibition, actives largely listed as inhibitors; 75,000 tested, 0.02% active; AID 889, 2007; active = well fitted inhibition curve with a large enough effect in the main read-out, with a control signal flat, not every such curve was filed as active; inconclusive = small, poorly fitted or top-dose-only effect, or a change in a side signal; also: % of control where 0% means no effect
Target sequence (P55210 24-198 limits assumed): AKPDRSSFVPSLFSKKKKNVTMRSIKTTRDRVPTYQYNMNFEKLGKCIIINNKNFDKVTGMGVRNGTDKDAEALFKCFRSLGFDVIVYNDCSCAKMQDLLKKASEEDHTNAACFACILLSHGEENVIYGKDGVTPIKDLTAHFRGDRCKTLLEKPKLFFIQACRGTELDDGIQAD
Target sequence (P55210 207-303 limits assumed): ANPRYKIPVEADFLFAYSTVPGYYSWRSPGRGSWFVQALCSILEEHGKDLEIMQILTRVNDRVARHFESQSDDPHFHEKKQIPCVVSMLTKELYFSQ
HEK293 cAMP cs: qHTS Assay for Agonists of the Thyroid Stimulating Hormone Receptor: Activators of Intracellular cAMP Concentrations in Parental HEK 293; parental HEK293 CNG cAMP sensor, membrane potential fluorescence; Potency, µM (doses to about 57.1 µM), inactives show at the top dose activation, hits mostly activators; 73,000 tested, 2.5% active; also: % of control where 0% means no effect; nearly all actives have a fitted effect of over 55% in size
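Counterscreen for endogenous-receptor signalling: CNG-channel HEK 293 cells report cAMP rise by membrane depolarization. After 60 min dye equilibration with 100 uM RO 20-1724, compounds incubated 30 min before bottom-read fluorescence at 590 nm.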
GBA mod: Glucocerebrosidase | 48,000 tested, 1.1% active | Potency, µM | purified enzyme, resorufin glucoside fluorescence (screen aimed at inhibitors), 20 min | AID 360, 2006; in the data active = potency below about 15 µM; inconclusive = mostly about 16 µM to 33 µM;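 also: the screen sought inhibitors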
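Normal human glucocerebrosidase (0.2 nM final) was assayed with resorufin β-D-glucopyranoside (30 uM final) in 50mM citric acid/KH2PO4, 10mM sodium taurocholate, 0.01% tween-20, pH 5.9. Compounds were titrated; fluorescence (Ex 548, Em 600) read after 20 min at RT.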
An asterisk follows results filed as active; i = inactive; ? = inconclusive; · = no result given; [ ] = another dose, or the depositor's remark. Unless noted, calls follow the shape of the dose curve; as a rule, active = well fitted curve in the direction sought with a large enough effect; inconclusive = small, poorly fitted or top-dose-only effect, or another doubt; inactive = no such curve, though single readings can be large; an effect the other way counts as inactive or inconclusive. Potency is read from the fitted curve at half-maximal effect.

SMILES	ERK AVP block	TSHR agonist	Casp1 inh	Casp7 inh	HEK293 cAMP cs	GBA mod
c1ccc(CSc2nnc(-c3ccncc3)o2)cc1	45.5%	6.0%	-0.7%	-0.7%	9.5%	·
Cc1ccc(SCCNS(=O)(=O)c2ccc(F)cc2)cc1	4.9%	1µM*	-1.6%	0.5%	18.2%[11.4 µM]	·
COc1ccc(N2CCN(c3oc(COc4ccccc4)nc3C#N)CC2)cc1	-1.3%	?	-6.5%	1.0%	0.794µM*	>76.9
COc1ccccc1-c1oc2ccccc2c(=O)c1OC	4.1%	?	1.6%	-0.6%	31.6µM*	·
COC(=O)c1ccccc1NC(=O)c1ccccc1OC	35.6%	?	-1.8%	1.2%	15.8µM*	>76.9
O=C1C2=C(Nc3ccccc3SC2c2ccco2)c2ccccc21 (stereo not given)	?	2µM*	-3.2%	-4.0%	-23.1%	·
O=C(CN(Cc1ccc2c(c1)OCO2)C(=O)CSc1nc2ccccc2o1)NC1CCCCC1	-8.2%	?	-3.3%	-3.0%	15.8µM*	·
COc1cccc(Cn2c(=O)c(C)nc3cnc(Oc4cccc(Cl)c4)nc32)c1	11.8%	?	-5.2%	-6.1%	?	·
C=CCn1c(SCC(=O)NCc2ccc3c(c2)OCO3)nnc1C1CCCCC1	9.2%	?	-2.3%	-3.3%	25.1µM*	>76.9
CCCCCC1C(=O)CCC1CC(=O)OC (stereo not given)	-12.2%	·	1.6%	2.4%	·	·
C=CCn1c(=O)n(CC=C)c(=O)n(CC=C)c1=O	6.9%	3.5%	-2.5%	-2.1%	-3.0%	·
O=C(Nc1ccc(F)cc1)C1CCCCC1	11.6%	11.3%	2.0%	-0.3%	11.7%	>76.9
O=C(CSc1nc2ccccc2o1)c1ccc2c(c1)OCCO2	?	·	-2.9%	-1.0%	20.4%	13.6*
N#Cc1nc(COc2ccccc2)oc1N1CCOCC1	-18.1%	7.2%	0.1%	-0.1%	1.5%	>76.9
O=c1cc(-c2ccccc2)oc2cc(O[C@H]3O[C@H](CO)[C@@H](O)[C@H](O)[C@@H]3O)c(O)c(O)c12	·	-0.2%	·	·	-0.4%	·
CC(=O)O[C@H]1CC[C@@]2(C)[C@@H](CC[C@@]3(C)[C@H]2C(=O)C=C2[C@H]4C[C@](C)(C(=O)OCCN5CCCCC5)CC[C@]4(C)CC[C@@]23C)C1(C)C	·	-4.2%	·	·	-3.1%	·
N#CC1=C(N)N(c2ccccc2)C2=C(C(=O)CCC2)C1c1cccs1 (stereo not given)	?	-1.8%[11.4 µM]	-3.7%	-17.2%	6.5%	12.9*
COc1ccc(Br)cc1C(=O)Nc1ccc(N2CCN(S(C)(=O)=O)CC2)cc1	?	-32.7%	-6.6%	-9.5%	-22.2%	11.7*
COc1ccc(-c2ccccc2C2NC(C(=O)O)CCC2C)cc1 (stereo not given)	26.7%[11.5 µM]	-0.4%[11.4 µM]	2.2%[11.5 µM]	0.9%[11.5 µM]	-1.2%[11.4 µM]	·
NC(N)=NNC(=O)C(=O)O	-4.5%[11.5 µM]	1.0%[11.4 µM]	4.0%[11.5 µM]	1.4%[11.5 µM]	8.0%[11.4 µM]	·
COC(=O)C/C=C\[C@@H](C)[C@@H](/C=N\O[C@@H](C)CN1CCCCc2nc(C)c(C)cc21)NS(=O)(=O)c1ccc(C)cc1	6.6%[11.5 µM]	?	0.1%[11.5 µM]	0.0%[11.5 µM]	?	·
O=C(CS(=O)(=O)c1ccccc1)Nc1nc(-c2ccccc2)cs1	39.8µM*	-11.2%	-1.4%	-2.5%	1.9%	>76.9
Cc1ccccc1OCc1nc(-c2ccccc2)no1	55.4%	?	-2.5%	-3.8%	?	>76.9
NC(N)=NCCSSCCN=C(N)N	·	·	·	·	-6.4%	·
CCOc1ccc(NC(=O)c2ccc3c(c2)N(Cc2ccc(F)cc2)C(=O)CS3=O)cc1 (stereo not given)	-9.7%	-9.8%	-1.3%	-3.9%	-1.7%	·
Cc1ccc(-n2c(C)cc(C3N=C(N)Nc4nc5ccccc5n43)c2C)c(C)c1 (stereo not given)	-19.4%	-7.4%	-4.5%	-3.0%	0.7%	?
